Experimental data taken from PubChem BioAssay AID1851 (National Center for Advancing Translational Sciences (NCATS), 2009).
Out of some 16,000 compounds screened, about 4,000 (25%) were called active. Not shown: some 26% with an inconclusive outcome. Not all results are given here. Values without a mark were called inactive. Calls follow the shape of the dose curve; as a rule, active = well fitted curve in the direction sought with a large enough effect; inconclusive = small, poorly fitted or top-dose-only effect, or effect the other way; inactive = no such curve, though single readings can be large or run the other way.

Each molecule was assayed against Cytochrome P450 2C9 (Homo sapiens) (UniProt P11712) (assay: Cytochrome panel assay with activity outcomes). Conditions: recombinant CYP, pro-luciferin dealkylation, luminescence, p450-cyp2c9; series mostly up to 57.1 µM; activity, negative = inhibition: at the top concentration.
Chain of Cytochrome P450 2C9 (Homo sapiens) (P11712 whole entry, looked up): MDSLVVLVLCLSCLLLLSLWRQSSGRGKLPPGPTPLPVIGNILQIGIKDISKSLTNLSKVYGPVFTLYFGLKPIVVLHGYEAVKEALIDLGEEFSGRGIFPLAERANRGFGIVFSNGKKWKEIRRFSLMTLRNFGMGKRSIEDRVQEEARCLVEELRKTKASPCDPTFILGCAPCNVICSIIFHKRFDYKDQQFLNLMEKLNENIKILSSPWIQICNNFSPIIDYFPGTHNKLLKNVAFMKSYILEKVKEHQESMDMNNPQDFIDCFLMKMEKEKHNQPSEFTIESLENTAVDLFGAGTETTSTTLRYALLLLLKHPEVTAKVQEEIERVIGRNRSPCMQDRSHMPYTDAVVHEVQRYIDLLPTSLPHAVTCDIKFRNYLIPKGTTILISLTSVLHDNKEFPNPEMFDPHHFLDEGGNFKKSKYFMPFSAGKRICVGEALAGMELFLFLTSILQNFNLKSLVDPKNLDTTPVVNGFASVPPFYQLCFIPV
% is scaled to controls: 0 for no effect and ±100 for the full control effect.

SMILES	AC50	activity, negative = inhibition
O=C(Oc1ccc2c(c1)CN(Cc1ccccc1)CO2)c1ccccc1	–	-0.387% [at 11.4 µM]
Cc1ccc(S(=O)(=O)Nc2nc(C)c(NC(=O)Nc3ccc(Cl)cc3Cl)s2)cc1	7.94 µM (active)	–
c1ccc2c(NCCN3CCOCC3)nc(-c3ccoc3)nc2c1	–	-0.137% [at 2.29 µM]
CCCc1ccc(C2C3=C(CC(C)(C)CC3=O)NC3=C2C(=O)c2ccccc23)cc1 (stereo not drawn)	7.94 µM (active)	–
Cc1cccc(C)c1NC(=O)CCN1C(=O)C2C3CCC(C3)C2C1=O (stereo not drawn)	–	-43.2%
COc1ccc(COC(=O)N/N=C2/C[C@@H](O)[C@@H](O)[C@@H]3[C@@H]4C(=O)N(C(C)(C)C)C(=O)[C@H]4CC[C@H]23)cc1	–	20.6% [at 11.4 µM]
CCCCCCCCCCCCCCC/C=C\[C@H](O)[C@@H](NC(=O)CCCCCCCCCCCCC)OC (tested in a mixture with another compound)	–	-1.65%
CO/N=C\[C@@H](OC)[C@H](C)/C=C\CC(=O)OC	–	-2.61% [at 11.4 µM]
CN1CCN(c2ncc3nc(-c4cccs4)c(=O)n(CCc4ccccc4)c3n2)CC1	–	3.63%
CC(=O)NCCNc1ncncc1-c1ccccc1CN(C)C	–	4.96% [at 2.29 µM]
COc1ccc(C(O)P(=O)(OC(C)C)OC(C)C)cc1OC (stereo not drawn)	7.94 µM (active)	–
CN1CCN(c2cc(-c3ccccc3C(F)(F)F)ncn2)CC1	–	4.29% [at 2.29 µM]
O=C(O)[C@@H]1Cc2c([nH]c3ccccc23)[C@@H](CCCCO)N1	–	-6.46% [at 11.4 µM]
Cc1cc(NC(=O)c2c([N+](=O)[O-])c(C)nn2C)no1	–	9.1%
COc1ccccc1CN1CC2(CCN(C(=O)c3cnccn3)CC2)C1	–	9.97%
Cn1c(=O)c(-c2ccc(Cl)cc2)nc2cnc(Oc3cccc(Cl)c3)nc21	–	18.4%
COc1cccc(CSCC(=O)O)c1	–	-12.1% [at 11.4 µM]
O=C(NCCc1ccccc1)N1c2ccccc2Sc2ccccc21	12.6 µM (active)	–
COc1ccc(OC)c(NC(=O)c2c3c(nc4ccccc24)CCC3)c1	14.1 µM (active)	–
CCC(CC)C(=O)NCCN1CCN(C(=O)C(CC)CC)CC1	–	-25.1%
O=C(c1cccc(F)c1)N1CCC2(CCN(Cc3ccncc3)CC2)CC1	2.51 µM (active)	–
C[C@@]12CC(=O)[C@@H]3[C@@H](CCC4=CC(=O)CC[C@]43C)[C@@H]1CC=C2CC(=O)O	–	4.34% [at 11.4 µM]
Cc1ccc(C(=O)CNc2nc3c(c(=O)[nH]c(=O)n3C)n2Cc2ccccc2)cc1	0.891 µM (active)	–
O=S(=O)(NCCNC/C=C\c1ccc(Br)cc1)c1cccc2cnccc12	–	-8.85%
CCCc1cc2c(n1Cc1cc(F)cc(F)c1)C(C)C1CN(C(=O)c3ccccc3)C(C)(C(=O)OC)C21 (stereo not drawn)	6.31 µM (active)	–

SMILES	AC50	activity, negative = inhibition
Oc1ccc(Cl)cc1Cc1cc(Cl)cc(Cc2cc(Cl)ccc2O)c1O	2.51 µM (active)	–
Cc1ccccc1NC(=O)C(C)c1cccc(C(=O)c2ccccc2)c1 (stereo not drawn)	3.16 µM (active)	–
O=C(c1cc(C(F)(F)F)cc(C(F)(F)F)c1)N1CCC[C@@]2(CCN(c3ncccn3)C2)C1	–	-1.16%
Cn1ncc2c(NCCc3ccccc3)nc(Cl)nc21	–	-22.7% [at 11.4 µM]
COc1ccc(C(=O)N2CCC3(CCCN(Cc4ccncc4)C3)CC2)cc1	3.16 µM (active)	–
Cc1ccc(-c2nnn(CC(=O)N(c3ccccc3)C(C(=O)NCC3CCCO3)c3ccc(Cl)cc3)n2)cc1 (stereo not drawn)	0.708 µM (active)	–
CCS(=O)(=O)N1CCCC(C(=O)NCCCOC(C)C)C1 (stereo not drawn)	–	-14.2%
c1ccc(-n2ncc3c2ncn2cnnc32)cc1	–	-3.21%
CC(=O)NC1(c2cccc(F)c2)CCN(CC(=O)NC2CCCCC2)CC1	–	-16.3%
COc1ccc(-n2c(=O)c(-c3ccc(F)cc3)nc3cnc(OC)nc32)cc1	–	11.2%
O=C(Nc1nnc(C2CC2)s1)C1Cc2ccccc2CN1S(=O)(=O)c1ccccc1F (stereo not drawn)	3.16 µM (active)	–
COc1ccc(-c2cc(C(=O)Nc3cnn(Cc4ccccc4C)c3)no2)cc1OC	–	-8.16%
CCS(=O)(=O)NCCc1cc2ccc(C)cc2[nH]c1=O	–	-10%
Cc1cccc(CNc2ncnc3ccc(-c4cccnc4)cc23)c1	–	-11.3% [at 2.29 µM]
COc1ccccc1-c1nccc(NCc2cccc(C)c2)n1	–	-8.67% [at 2.29 µM]
CN(C)Cc1ccccc1-c1cncnc1NCc1cccnc1	–	11.6% [at 2.29 µM]
CCCc1ncc(C[n+]2ccccc2C)c(N)n1	–	-6.81% [at 25.6 µM]
CN(C)c1ccc(-c2cncnc2NCCN2CCOCC2)cc1	–	1.82% [at 2.29 µM]
OC1(c2ccc(OC(F)F)cc2)CSC(=Nc2cccnc2)N1C1CC1 (stereo not drawn)	5.01 µM (active)	–
Cc1ccc(Sc2cc(Cl)nc(N)n2)cc1	–	-3.63%
CC(C)NC(=O)N1CC[C@@]2(CCCN(C(=O)c3csnn3)C2)C1	–	19%
CCOc1nc(N=C(N)N)nc2c(C)cccc12	–	-3.81%
CC(=O)OC[C@@H]1O[C@@H](O/N=C2/C[C@@H](O)[C@@H](O)[C@@H]3[C@@H]4C(=O)N(C[C@@H]5CCCO5)C(=O)[C@H]4CC[C@H]23)[C@H](OC(C)=O)[C@H](OC(C)=O)[C@@H]1OC(C)=O	–	5.35% [at 11.4 µM]
C=CC[C@@H]1C=C[C@@H](O/N=C\[C@@H](OC)[C@H](C)/C=C\CC(=O)OC)[C@@H](CO)O1	–	21.3% [at 11.4 µM]
O=C(c1cccc(F)c1)N1CCC2(CCCN(C(c3ccccc3)c3ccccc3)C2)CC1	3.16 µM (active)	–

SMILES	AC50	activity, negative = inhibition
CCNc1ncc2nc(CCc3ccccc3)c(=O)n(Cc3ccc(F)cc3)c2n1	–	-9.69%
O=C(O)COC(=O)Cc1ccccc1Nc1c(Cl)cccc1Cl	1.58 µM (active)	–
N=C1CCC[C@@H]1C(=S)SCCC(N)=O	–	17.6% [at 11.4 µM]
COc1ccc(NC(=O)c2cc(S(=O)(=O)N3CCS(=O)(=O)CC3)ccc2Cl)cc1	–	-7.18%
O=C(Nc1cccc2cccnc12)[C@@H]1[C@@H](C(=O)O)[C@H]2CC[C@@H]1O2	–	7.28% [at 11.4 µM]
COC(=O)c1cc(C#N)c(NCc2ccc(Cl)cc2Cl)nc1C	–	27.9%
OCCCSCCO	–	11.5% [at 11.4 µM]
COc1ccc(NC(=O)N2CCC3(CC2)CCN(C(=O)c2cccn2C)CC3)cc1	–	-9.28%
COc1ccccc1S(=O)(=O)Nc1ccc(-c2nnc3n2CCCCC3)cc1	–	-3.81%
Cn1cccc1C(=O)N1CCC2(CCCN(C(c3ccccc3)c3ccccc3)C2)CC1	12.6 µM (active)	–
COc1ccc(CNc2ncncc2-c2ccc(C(=O)N(C)C)cc2)c(OC)c1	–	-28.8% [at 2.29 µM]
CCC(C)NC(=O)C1CCCN(C(=O)NC2CCCCC2)C1 (stereo not drawn)	20 µM (active)	–
Clc1ccc2c(NCCNC3CCCCC3)ccnc2c1	–	-4.74% [at 11.4 µM]
COC(=O)c1ccccc1NC(=O)CSc1nnc(C(CO)NC(=O)c2ccccc2Cl)n1C (stereo not drawn)	–	-28.2%
COc1ccccc1CNCC(O)(c1ccc(Cl)cc1)c1ccc(Cl)cc1	15.8 µM (active)	–
Cc1c(NC(=O)CSc2nnnn2C)c(=O)n(-c2ccccc2)n1C	–	-39%
OC(COCc1ccccc1)Cn1cnc2ccccc21 (stereo not drawn)	12.6 µM (active)	–
Cc1ncc(CSC(=N)N)n1Cc1ccccc1	–	-16.1% [at 11.4 µM]
CCC1=NN(C(=O)CCc2ccccc2)C(O)(C(F)(F)F)C1 (stereo not drawn)	4.47 µM (active)	–
CCCc1nc2ccccc2c(C(=O)OCC(=O)Nc2cccc(S(=O)(=O)N3CCOCC3)c2)c1CC	14.1 µM (active)	–
CCCCCCCCCCCCCC(=O)O[C@H](CC(=O)O)C[N+](C)(C)C	–	22.3%
CCOC(=O)c1cc(-c2ccccc2)sc1NC(=O)C(C)(C)C	–	-29.5%
c1cncc(-c2cccnc2)c1	–	19.8%
CN(C)CCN1C(=O)C(O)=C(C(=O)c2cc3ccccc3o2)C1c1cccc(Br)c1 (stereo not drawn)	–	-9%
COc1ccc(OC)c(C(=O)CSc2nnc(Cc3cccs3)n2CCc2ccccc2)c1	1.58 µM (active)	–

SMILES	AC50	activity, negative = inhibition
Cn1c(=O)c2c(ncn2C[C@@H](O)CO)n(C)c1=O	inactive	–
O=C(NCc1cccnc1)[C@@H]1[C@@H](C(=O)O)[C@H]2CC[C@@H]1O2	–	-5.99% [at 11.4 µM]
FC(F)(F)c1ccccc1-c1cc(NCc2cccs2)ncn1	–	-6.83% [at 2.29 µM]
CC(C)C1NC(=S)N(Cc2ccccc2)C1=O (stereo not drawn)	8.91 µM (active)	–
Nc1ccccc1N=Nc1c(S(=O)(=O)O)cc2cc(S(=O)(=O)O)cc(O)c2c1O	–	-15.1% [at 11.4 µM]
O=C(Nc1ccc2ccccc2c1)[C@H]1C[C@@H]1[C@H](NP(=O)(c1ccccc1)c1ccccc1)c1ccccc1	3.16 µM (active)	–
Cc1nc2ccc3nc(NC(=O)c4ccc(S(=O)(=O)N5CCOCC5)cc4)sc3c2s1	–	-18.4%
O=C(Nc1nc(-c2ccccc2)cs1)c1cccc([N+](=O)[O-])c1	7.08 µM (active)	–
C[C@@H](C(=O)NCc1nc2ccccc2[nH]1)[C@@H]1C[C@@]1(C)[C@@H](NC(=O)OCc1ccccc1)c1ccccc1	10 µM (active)	–
CCN1C(=O)[C@H]2[C@H]3[C@H](O)[C@H](O)C/C(=N/NC(=O)OCc4ccccc4)[C@H]3CC[C@@H]2C1=O	–	-10.2% [at 11.4 µM]
Cc1nc2cnc(Oc3cccc(Cl)c3)nc2n(CCc2ccccc2)c1=O	–	-19.9%
Cc1ccc([N+](=O)[O-])cc1NC(=S)NC(=O)C(C)(C)C	0.708 µM (active)	–
O=C(NCCCN1CCN(C2CCCCC2)CC1)Nc1ccccc1C(F)(F)F	–	28.7%
CCn1c2ccccc2c2cc(NC(=O)C/C(C)=N/NC(=O)c3ccccc3N)ccc21	35.5 µM (active)	–
CC(C)Nc1nc(NC(C)(C)C)nc(Oc2ccc(=O)n(-c3ccccc3)n2)n1	20 µM (active)	–
COC(=O)c1ccc(Oc2coc3cc(OCc4cnn(-c5ccccc5)c4)ccc3c2=O)cc1	–	28.5%
CN(C)C(=O)c1ccc(-c2nc(Nc3ccccc3)c3ccccc3n2)cc1	–	-13.3% [at 2.29 µM]
Cc1cccc(C)c1OCC(O)CNC(C)(C)C (stereo not drawn)	–	-10.3%
Cc1ccc(C(=O)NCCNc2ccc(Cl)cc2[N+](=O)[O-])o1	10 µM (active)	–
CS(=O)(=O)N1CCCC(C(=O)N2CCc3ccccc3C2)C1 (stereo not drawn)	–	-20%
CNc1nc(-c2ccccc2C)nc2ccccc12	–	24.9% [at 2.29 µM]
O=C1Nc2ccccc2/C1=N/c1sc2c(c1C(=O)NCCc1ccccc1)CCCC2	3.98 µM (active)	–
COc1ccc(-c2nc3cnc(N4CCNCC4)nc3n(C3CC3)c2=O)cc1	7.94 µM (active)	–
